Results on one sequence are retold here after PMC7862700, “An all-to-all approach to the identification of sequence-specific readers for epigenetic DNA modifications on cytosine”.

Holding throughout (test): DAPPL (digital affinity profiling via proximity ligation, sequencing); 10 mM Tris-HCl pH 7.5, 50 mM NaCl, 1 mM DTT, 4% glycerol, room temperature, 30 min; GST-TFs on glutathione beads, 16-mer random dsDNA library, 0.1% formaldehyde crosslink after washing; high values mean tight binding
The target in one experiment is T1, FEV (Homo sapiens, UniProt Q99581 1-238).
T1 sequence: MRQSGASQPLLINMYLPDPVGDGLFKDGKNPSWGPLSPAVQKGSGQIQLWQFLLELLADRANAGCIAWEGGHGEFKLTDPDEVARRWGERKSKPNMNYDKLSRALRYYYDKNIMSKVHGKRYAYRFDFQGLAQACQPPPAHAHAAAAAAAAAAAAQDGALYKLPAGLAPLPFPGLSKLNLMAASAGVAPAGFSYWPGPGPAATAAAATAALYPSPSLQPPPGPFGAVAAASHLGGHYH
The conditions noted are these: protein: recombinant; tags: N-terminal GST; dsDNA, one strand shown. In short, it runs like this: (§1)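 Beads coated with glutathione captured GST-fused human transcription factors that had been expressed in yeast, and the factors were then given DNA barcodes and pooled with a tag-only sample. The pools were incubated with 200 nmole of a random double-stranded 16-mer DNA library in Tris/NaCl/DTT/glycerol buffer for 30 min at room temperature, washed, crosslinked with 0.1% formaldehyde and proximity-ligated with BsaI/T4 ligase at 37 °C for 1 h. PCR amplification and Illumina NextSeq500 sequencing came last. Binding signal is each hexamer's read frequency for a factor divided by its frequency for the tag-only sample.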

Another experiment deals with ETV5 (Homo sapiens, UniProt P41161 1-510). The conditions noted are these: protein: recombinant; tags: N-terminal GST; dsDNA, one strand shown. In short, it runs like this:
as §1

The target of a further experiment is HSF1 (Homo sapiens, UniProt Q00613 1-529). The conditions noted are these: protein: recombinant; tags: N-terminal GST; chain copies: 3; dsDNA, one strand shown. In short, it runs like this:
as §1

The target of the next experiment is T2, SPIC (Homo sapiens, UniProt Q8N5J4 1-248).
T2 sequence: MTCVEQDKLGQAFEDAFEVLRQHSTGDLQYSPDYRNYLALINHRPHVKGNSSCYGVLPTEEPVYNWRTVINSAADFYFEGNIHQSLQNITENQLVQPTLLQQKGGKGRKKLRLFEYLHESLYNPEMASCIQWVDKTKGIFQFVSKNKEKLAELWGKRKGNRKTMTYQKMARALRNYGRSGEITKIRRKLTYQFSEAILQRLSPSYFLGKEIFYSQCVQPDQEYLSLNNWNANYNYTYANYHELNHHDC
The conditions noted are these: protein: recombinant; tags: N-terminal GST; dsDNA, one strand shown. Summed up: as §1

A further experiment concerns the target ELF4 (Homo sapiens, UniProt Q99607 1-663). The conditions noted are these: protein: recombinant; tags: N-terminal GST; dsDNA, one strand shown. In short, it runs like this: as §1
Another experiment deals with T3, ELK4 (Homo sapiens, UniProt P28324-2 1-405).
T3 sequence: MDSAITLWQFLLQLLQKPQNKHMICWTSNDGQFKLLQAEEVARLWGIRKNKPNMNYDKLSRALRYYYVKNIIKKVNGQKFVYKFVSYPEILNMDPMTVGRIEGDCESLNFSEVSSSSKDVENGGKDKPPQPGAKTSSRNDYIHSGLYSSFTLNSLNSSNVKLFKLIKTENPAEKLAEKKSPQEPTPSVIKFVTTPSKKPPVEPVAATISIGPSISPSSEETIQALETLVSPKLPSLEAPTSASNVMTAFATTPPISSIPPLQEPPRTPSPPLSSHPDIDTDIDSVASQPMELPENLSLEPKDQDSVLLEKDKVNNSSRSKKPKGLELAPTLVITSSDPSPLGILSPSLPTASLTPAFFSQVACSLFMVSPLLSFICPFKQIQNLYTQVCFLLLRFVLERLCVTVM
The conditions noted are these: protein: recombinant; tags: N-terminal GST; dsDNA, one strand shown. Summed up: as §1

The target of the next experiment is T4, ETV2 (Homo sapiens, UniProt O00321 1-342).
T4 sequence: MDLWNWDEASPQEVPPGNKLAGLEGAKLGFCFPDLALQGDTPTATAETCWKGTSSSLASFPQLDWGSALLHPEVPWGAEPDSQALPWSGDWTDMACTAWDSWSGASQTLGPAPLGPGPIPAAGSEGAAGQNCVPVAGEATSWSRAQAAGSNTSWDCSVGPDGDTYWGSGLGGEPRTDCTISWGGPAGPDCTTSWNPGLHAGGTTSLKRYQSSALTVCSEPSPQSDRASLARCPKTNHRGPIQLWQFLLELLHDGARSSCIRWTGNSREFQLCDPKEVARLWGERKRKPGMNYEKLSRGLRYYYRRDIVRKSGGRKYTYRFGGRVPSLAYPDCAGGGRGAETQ
The conditions noted are these: protein: recombinant; tags: N-terminal GST; dsDNA, one strand shown. In short, it runs like this:
as §1

In the next experiment the target is T5, ELF3 (Homo sapiens, UniProt P78545 1-371).
T5 sequence: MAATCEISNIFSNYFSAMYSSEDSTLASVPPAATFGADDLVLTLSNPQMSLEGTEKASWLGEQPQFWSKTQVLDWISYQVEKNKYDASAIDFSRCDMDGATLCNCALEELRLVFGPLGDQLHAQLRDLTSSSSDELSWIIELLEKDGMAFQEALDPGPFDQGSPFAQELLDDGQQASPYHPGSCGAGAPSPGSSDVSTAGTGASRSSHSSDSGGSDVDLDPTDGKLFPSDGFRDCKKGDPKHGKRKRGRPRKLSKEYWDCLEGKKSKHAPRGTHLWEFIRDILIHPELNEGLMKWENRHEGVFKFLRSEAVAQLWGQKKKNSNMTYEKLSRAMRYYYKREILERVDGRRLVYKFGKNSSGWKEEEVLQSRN
The conditions noted are these: protein: recombinant; tags: N-terminal GST; dsDNA, one strand shown. Summed up: as §1

The next experiment addresses CRX (Homo sapiens, UniProt O43186 1-299). The conditions noted are these: protein: recombinant; tags: N-terminal GST; dsDNA, one strand shown. Summed up:
as §1

The target in a further experiment is ETV1 (Homo sapiens, UniProt P50549 1-477). The conditions noted are these: protein: recombinant; tags: N-terminal GST; dsDNA, one strand shown. In short, it runs like this:
as §1

A further experiment deals with T6, ERF (Homo sapiens, UniProt P50548 1-548).
T6 sequence: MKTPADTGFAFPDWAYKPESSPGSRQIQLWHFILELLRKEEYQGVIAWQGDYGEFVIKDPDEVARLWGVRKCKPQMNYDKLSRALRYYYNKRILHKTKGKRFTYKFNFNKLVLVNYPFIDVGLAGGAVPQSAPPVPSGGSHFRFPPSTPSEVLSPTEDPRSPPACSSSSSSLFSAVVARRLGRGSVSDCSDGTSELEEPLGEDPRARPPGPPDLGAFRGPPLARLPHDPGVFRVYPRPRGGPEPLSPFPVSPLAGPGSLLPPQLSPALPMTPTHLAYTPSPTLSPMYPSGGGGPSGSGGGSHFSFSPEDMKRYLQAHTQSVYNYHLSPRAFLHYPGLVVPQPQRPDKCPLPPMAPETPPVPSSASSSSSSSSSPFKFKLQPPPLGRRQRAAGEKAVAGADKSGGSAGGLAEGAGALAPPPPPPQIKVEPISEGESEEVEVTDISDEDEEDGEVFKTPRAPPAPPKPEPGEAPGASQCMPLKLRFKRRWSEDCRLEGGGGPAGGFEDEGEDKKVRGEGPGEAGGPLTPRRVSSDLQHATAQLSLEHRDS
The conditions noted are these: protein: recombinant; tags: N-terminal GST; dsDNA, one strand shown. Summed up:
as §1

The target of a further experiment is T7, ETV3L (Homo sapiens, UniProt Q6ZN32 1-361).
T7 sequence: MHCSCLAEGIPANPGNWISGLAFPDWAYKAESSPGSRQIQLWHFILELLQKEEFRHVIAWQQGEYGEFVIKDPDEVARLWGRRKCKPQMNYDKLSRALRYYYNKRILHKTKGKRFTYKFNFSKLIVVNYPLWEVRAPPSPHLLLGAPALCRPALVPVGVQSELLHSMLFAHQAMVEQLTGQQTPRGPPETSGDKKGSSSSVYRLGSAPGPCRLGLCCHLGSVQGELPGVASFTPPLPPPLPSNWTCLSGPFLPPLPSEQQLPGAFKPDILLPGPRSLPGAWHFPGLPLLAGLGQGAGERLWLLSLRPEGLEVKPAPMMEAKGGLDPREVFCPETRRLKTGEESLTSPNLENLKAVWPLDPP
The conditions noted are these: protein: recombinant; tags: N-terminal GST; dsDNA, one strand shown. Summed up:
as §1

A further experiment concerns the target T8, ETS2 (Homo sapiens, UniProt P15036 1-469).
T8 sequence: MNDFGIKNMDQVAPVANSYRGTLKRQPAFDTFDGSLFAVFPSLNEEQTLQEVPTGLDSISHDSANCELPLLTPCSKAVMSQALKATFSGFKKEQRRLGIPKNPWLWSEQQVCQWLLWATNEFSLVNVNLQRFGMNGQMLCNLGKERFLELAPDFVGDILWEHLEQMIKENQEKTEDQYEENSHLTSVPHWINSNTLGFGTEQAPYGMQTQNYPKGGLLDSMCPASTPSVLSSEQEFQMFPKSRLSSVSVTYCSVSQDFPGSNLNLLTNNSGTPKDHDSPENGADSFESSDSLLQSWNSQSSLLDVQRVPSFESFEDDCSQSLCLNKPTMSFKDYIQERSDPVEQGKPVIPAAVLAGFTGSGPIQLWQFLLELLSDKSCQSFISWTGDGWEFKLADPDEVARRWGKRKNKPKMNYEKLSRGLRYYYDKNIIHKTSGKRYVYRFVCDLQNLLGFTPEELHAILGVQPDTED
The conditions noted are these: protein: recombinant; tags: N-terminal GST; dsDNA, one strand shown. Summed up: as §1

In another experiment the target is T9, SPDEF (Homo sapiens, UniProt O95238 1-335).
T9 sequence: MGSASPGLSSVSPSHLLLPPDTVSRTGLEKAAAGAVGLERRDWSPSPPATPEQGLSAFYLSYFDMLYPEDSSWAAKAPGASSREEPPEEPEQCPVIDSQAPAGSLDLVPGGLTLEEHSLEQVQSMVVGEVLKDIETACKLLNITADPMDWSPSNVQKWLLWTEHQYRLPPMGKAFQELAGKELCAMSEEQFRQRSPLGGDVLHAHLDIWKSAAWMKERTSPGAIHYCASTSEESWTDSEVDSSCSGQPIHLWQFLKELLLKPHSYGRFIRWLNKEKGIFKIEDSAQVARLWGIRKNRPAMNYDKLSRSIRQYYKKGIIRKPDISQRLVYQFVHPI
The conditions noted are these: protein: recombinant; tags: N-terminal GST; dsDNA, one strand shown. Summed up: as §1

The next experiment concerns the target T10, ETV7 (Homo sapiens, UniProt Q9Y603 1-341).
T10 sequence: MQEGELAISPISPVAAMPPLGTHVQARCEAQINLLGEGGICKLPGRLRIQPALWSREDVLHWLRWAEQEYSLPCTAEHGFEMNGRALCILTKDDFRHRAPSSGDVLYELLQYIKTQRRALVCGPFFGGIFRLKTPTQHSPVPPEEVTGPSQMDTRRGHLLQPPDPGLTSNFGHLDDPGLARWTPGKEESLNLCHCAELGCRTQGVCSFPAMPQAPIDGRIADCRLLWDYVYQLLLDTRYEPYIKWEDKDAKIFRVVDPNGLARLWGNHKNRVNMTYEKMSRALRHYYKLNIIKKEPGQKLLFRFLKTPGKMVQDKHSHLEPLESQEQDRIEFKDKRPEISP
The conditions noted are these: protein: recombinant; tags: N-terminal GST; dsDNA, one strand shown. In short, it runs like this:
as §1

Another experiment addresses T11, ELF5 (Homo sapiens, UniProt Q9UKW6-2 1-255).
T11 sequence: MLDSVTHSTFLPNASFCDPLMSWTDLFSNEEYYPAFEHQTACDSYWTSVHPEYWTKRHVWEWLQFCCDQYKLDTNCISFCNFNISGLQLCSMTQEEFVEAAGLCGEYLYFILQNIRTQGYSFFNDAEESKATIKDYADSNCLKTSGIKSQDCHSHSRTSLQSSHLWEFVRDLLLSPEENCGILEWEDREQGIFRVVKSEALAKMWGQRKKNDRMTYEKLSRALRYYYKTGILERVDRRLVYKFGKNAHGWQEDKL
The conditions noted are these: protein: recombinant; tags: N-terminal GST; dsDNA, one strand shown. In short, it runs like this: as §1

Another experiment concerns the target T12, ETV3 (Homo sapiens, UniProt P41162-2 1-143).
T12 sequence: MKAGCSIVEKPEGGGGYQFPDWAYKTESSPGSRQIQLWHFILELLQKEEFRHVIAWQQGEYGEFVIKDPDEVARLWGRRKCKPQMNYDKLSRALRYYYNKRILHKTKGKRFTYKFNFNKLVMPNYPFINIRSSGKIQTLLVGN
The conditions noted are these: protein: recombinant; tags: N-terminal GST; dsDNA, one strand shown. In short, it runs like this:
as §1

The target of a further experiment is ETV6 (Homo sapiens, UniProt P41212 1-452). The conditions noted are these: protein: recombinant; tags: N-terminal GST; dsDNA, one strand shown. Summed up: as §1
ETV6, sequence (P41212 whole entry): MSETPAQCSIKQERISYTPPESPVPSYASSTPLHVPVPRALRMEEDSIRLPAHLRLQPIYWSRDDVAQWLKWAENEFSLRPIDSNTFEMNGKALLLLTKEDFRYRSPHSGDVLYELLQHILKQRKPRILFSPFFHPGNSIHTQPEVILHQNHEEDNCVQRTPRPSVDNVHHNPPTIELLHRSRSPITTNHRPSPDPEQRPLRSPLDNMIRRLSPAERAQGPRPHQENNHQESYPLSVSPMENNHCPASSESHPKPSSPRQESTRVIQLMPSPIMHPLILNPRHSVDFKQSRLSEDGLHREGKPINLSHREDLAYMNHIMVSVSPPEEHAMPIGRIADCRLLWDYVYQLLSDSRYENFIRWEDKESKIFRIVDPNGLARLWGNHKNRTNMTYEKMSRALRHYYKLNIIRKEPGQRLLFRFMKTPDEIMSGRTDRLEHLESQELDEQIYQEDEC

CRX, sequence (O43186 whole entry): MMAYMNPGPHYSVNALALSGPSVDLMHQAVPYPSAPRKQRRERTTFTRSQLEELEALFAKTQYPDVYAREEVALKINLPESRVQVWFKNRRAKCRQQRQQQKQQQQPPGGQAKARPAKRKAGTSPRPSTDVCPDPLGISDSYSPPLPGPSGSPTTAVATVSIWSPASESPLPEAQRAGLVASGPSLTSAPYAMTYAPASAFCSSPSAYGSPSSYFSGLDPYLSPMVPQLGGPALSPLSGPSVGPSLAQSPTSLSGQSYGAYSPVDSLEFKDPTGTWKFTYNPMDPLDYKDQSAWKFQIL
ETV5, sequence (P41161 whole entry): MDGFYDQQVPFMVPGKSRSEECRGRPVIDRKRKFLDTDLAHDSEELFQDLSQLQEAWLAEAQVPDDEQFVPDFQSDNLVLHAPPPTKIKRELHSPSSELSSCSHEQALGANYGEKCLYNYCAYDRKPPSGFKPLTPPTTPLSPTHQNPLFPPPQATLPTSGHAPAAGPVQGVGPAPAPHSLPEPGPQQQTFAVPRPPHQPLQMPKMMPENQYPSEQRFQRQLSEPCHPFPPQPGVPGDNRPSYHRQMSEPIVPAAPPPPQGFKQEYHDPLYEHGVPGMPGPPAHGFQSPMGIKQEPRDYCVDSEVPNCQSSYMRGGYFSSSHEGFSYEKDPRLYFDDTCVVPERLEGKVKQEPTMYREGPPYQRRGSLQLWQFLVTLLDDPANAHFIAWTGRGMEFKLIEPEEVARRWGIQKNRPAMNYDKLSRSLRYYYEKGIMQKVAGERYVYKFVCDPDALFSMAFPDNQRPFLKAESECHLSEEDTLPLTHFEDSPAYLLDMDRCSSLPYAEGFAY
ETV1, sequence (P50549 whole entry): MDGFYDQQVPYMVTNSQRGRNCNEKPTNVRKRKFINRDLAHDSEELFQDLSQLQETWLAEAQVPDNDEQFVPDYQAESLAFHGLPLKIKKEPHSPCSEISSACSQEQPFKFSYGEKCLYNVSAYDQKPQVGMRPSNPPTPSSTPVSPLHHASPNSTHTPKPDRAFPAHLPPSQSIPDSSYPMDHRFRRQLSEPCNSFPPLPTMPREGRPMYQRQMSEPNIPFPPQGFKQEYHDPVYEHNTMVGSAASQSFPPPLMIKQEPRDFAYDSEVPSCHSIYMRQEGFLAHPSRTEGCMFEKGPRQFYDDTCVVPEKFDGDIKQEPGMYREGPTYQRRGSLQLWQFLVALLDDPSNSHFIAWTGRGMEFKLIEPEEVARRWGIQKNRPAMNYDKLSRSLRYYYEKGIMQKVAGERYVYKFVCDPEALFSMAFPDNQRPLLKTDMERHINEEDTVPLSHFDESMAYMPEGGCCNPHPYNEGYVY
ELF4, sequence (Q99607 whole entry): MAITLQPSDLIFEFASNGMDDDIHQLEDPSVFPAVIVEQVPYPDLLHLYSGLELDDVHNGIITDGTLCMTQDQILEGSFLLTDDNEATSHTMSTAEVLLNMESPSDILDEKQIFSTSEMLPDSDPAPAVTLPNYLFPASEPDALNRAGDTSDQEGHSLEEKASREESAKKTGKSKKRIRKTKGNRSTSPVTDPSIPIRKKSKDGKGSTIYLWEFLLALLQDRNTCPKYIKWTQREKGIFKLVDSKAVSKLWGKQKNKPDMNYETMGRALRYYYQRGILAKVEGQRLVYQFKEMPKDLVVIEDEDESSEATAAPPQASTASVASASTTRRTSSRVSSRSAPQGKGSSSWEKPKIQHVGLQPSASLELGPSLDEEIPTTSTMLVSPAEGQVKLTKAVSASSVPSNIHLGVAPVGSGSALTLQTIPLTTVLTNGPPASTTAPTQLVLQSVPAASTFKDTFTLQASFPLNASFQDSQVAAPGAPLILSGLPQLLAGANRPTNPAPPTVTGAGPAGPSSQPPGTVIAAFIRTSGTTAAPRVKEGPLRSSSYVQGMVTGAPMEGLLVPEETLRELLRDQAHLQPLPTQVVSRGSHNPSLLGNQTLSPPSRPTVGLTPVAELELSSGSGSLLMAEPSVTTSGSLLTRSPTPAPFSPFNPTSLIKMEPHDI
HSF1, sequence (Q00613 whole entry): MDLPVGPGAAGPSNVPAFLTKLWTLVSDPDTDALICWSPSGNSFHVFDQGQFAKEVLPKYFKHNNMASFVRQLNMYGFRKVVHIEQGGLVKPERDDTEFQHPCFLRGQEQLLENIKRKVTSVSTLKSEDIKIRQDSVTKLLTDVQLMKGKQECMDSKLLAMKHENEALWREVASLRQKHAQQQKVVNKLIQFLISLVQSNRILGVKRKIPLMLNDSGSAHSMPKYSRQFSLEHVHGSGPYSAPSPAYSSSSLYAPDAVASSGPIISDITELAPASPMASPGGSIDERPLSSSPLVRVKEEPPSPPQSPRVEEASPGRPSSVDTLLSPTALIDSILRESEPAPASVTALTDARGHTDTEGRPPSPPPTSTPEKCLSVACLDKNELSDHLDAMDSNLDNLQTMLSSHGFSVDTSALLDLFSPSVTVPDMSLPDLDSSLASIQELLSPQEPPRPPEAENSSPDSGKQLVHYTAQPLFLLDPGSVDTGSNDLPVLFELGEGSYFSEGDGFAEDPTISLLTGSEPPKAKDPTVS

As for TCTCGG, the binding signal with FEV is 1.31 fold enrichment (6-mer frequency, TF over GST control); in the experiment with ETV5, 1.41 fold enrichment (6-mer frequency, TF over GST control); with HSF1 it was 1.89 fold enrichment (6-mer frequency, TF over GST control); with SPIC, 1.1 fold enrichment (6-mer frequency, TF over GST control); with ELF4 it was 1.4 fold enrichment (6-mer frequency, TF over GST control); with ELK4, 1.38 fold enrichment (6-mer frequency, TF over GST control). In addition, the binding signal with ETV2 was 1.48 fold enrichment (6-mer frequency, TF over GST control); in the experiment with ELF3 it was 1.33 fold enrichment (6-mer frequency, TF over GST control); with CRX, 1.44 fold enrichment (6-mer frequency, TF over GST control); in the experiment with ETV1, 1.38 fold enrichment (6-mer frequency, TF over GST control); with ERF it was 1.24 fold enrichment (6-mer frequency, TF over GST control); with ETV3L, 1.48 fold enrichment (6-mer frequency, TF over GST control). For the same sequence, the binding signal with ETS2 was 1.3 fold enrichment (6-mer frequency, TF over GST control); with SPDEF, 1.24 fold enrichment (6-mer frequency, TF over GST control); with ETV7, 1.23 fold enrichment (6-mer frequency, TF over GST control); with ELF5 it was 1.32 fold enrichment (6-mer frequency, TF over GST control); with ETV3 it was 1.37 fold enrichment (6-mer frequency, TF over GST control); in the experiment with ETV6 it was 1.33 fold enrichment (6-mer frequency, TF over GST control).
